Measurements taken from ChEMBL document CHEMBL3988442, “University of Dundee, Small-Polar-MMV Screening Library” (2021).
For part of these data: Results with a measured potency or affinity are listed apart.

Columns and labels:
Design in all cases: scale not given: direction of the effect not stated beside the values
[1] = target: Protein translocase subunit SecA (Escherichia coli (strain K12)) (UniProt P10408); experiment: Assay to Identify E. coli SecA ATPase Inhibitors; format: functional; details: 30 µM
Protein translocase subunit SecA (Escherichia coli (strain K12)), sequence (P10408 whole entry): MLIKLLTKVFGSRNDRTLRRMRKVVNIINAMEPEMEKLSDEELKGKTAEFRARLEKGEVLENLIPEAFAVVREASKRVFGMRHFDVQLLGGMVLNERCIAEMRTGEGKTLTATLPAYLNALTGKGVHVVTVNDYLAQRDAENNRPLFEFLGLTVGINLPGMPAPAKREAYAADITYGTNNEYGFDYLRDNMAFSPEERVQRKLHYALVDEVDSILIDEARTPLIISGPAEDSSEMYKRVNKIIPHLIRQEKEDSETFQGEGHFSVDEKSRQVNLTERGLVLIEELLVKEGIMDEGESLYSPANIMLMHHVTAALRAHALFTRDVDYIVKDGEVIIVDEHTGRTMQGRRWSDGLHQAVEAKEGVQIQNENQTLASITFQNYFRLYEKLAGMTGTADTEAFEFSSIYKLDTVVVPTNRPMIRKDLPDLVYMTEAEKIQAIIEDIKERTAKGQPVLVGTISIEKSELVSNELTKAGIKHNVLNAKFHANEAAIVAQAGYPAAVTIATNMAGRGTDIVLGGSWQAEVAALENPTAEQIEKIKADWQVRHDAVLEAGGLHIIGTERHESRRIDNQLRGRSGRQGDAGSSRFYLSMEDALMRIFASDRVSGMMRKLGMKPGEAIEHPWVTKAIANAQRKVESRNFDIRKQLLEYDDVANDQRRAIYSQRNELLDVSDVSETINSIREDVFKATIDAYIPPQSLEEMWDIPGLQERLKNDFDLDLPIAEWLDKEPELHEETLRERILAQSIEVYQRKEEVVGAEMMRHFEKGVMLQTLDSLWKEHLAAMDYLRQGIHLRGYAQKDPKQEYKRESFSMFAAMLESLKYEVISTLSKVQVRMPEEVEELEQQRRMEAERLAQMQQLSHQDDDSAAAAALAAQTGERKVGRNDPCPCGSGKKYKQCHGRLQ

[2] = target: T1, Ubiquitin-activating enzyme e1, putative (Leishmania donovani (strain BPK282A1)) (UniProt E9BSI1); experiment: Leishmania donovani Ubiquitin Activating Enzyme (LdE1); format: functional; details: 30 µM
T1 sequence (whole entry): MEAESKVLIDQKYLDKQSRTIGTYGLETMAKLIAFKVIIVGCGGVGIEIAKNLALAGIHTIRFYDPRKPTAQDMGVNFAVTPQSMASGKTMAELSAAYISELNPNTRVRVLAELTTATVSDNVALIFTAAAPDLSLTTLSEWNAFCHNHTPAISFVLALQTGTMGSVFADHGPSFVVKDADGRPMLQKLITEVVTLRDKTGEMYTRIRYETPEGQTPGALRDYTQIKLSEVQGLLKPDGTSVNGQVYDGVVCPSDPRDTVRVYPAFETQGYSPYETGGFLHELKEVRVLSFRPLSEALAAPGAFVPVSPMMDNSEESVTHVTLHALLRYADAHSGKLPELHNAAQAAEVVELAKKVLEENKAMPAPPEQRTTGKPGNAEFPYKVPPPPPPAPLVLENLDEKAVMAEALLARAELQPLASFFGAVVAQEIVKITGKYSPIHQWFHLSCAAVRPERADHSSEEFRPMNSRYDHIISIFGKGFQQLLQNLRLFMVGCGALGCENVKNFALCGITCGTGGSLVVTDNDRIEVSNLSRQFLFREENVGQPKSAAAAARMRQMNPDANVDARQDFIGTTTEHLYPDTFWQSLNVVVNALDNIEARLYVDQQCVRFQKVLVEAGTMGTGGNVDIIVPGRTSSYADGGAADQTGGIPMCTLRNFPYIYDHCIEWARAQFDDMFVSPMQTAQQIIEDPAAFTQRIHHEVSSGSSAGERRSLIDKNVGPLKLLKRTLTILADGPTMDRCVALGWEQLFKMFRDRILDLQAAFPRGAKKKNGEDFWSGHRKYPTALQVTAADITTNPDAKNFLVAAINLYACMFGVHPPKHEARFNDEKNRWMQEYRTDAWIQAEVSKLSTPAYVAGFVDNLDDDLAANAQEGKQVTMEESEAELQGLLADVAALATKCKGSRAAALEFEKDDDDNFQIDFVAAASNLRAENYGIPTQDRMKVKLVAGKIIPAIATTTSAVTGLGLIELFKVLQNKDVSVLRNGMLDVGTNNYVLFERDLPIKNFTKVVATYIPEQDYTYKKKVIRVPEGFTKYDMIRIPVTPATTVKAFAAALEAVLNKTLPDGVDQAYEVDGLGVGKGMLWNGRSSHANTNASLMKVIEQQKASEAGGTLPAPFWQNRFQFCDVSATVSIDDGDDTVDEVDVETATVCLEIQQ

[3] = target: T2, Aspartate--tRNA(Asp/Asn) ligase (Mycobacterium tuberculosis (strain ATCC 25618 / H37Rv)) (UniProt P9WFW3); experiment: Assay for Asp RNA synthetase-1 from Mycobacterium tuberculosis; format: functional; details: 30 µM; also: in the data most compounds retested in dose-response had high values
T2 sequence (whole entry): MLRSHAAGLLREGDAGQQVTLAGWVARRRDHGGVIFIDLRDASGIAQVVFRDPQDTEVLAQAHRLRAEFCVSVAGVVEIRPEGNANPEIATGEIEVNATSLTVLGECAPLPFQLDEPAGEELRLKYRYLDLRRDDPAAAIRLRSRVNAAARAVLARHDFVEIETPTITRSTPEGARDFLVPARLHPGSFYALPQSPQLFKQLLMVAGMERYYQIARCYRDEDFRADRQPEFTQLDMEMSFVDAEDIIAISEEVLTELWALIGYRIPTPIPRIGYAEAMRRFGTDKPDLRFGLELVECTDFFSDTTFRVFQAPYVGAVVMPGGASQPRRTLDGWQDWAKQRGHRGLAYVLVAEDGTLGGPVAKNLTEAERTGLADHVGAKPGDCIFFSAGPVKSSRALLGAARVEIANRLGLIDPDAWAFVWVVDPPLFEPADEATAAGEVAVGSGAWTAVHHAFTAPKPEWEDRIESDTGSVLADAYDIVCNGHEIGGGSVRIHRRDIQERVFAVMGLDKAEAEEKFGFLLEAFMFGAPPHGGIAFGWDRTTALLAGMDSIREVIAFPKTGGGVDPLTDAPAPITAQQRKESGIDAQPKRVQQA

[4] = target: AMP-activated protein kinase, AMPK (Homo sapiens) (UniProt P54646+O43741+P54619+Q9UGJ0+Q9Y478+Q13131+Q9UGI9); experiment: AMP-dependent Kinase enzyme assay. An in vitro enzyme assay that detects ADP turnover that is directly proportional to AMPK activity. This uses naive AMPK that is activated during the assay with MK-8722; format: functional; details: 30 µM
[5] = target: Sialic acid-binding Ig-like lectin 9 (Homo sapiens) (UniProt Q9Y336); experiment: Hs-Siglec9 ALPHAscreen SOP 20170721; details: 10 µM
Sialic acid-binding Ig-like lectin 9 (Homo sapiens), sequence (Q9Y336 whole entry): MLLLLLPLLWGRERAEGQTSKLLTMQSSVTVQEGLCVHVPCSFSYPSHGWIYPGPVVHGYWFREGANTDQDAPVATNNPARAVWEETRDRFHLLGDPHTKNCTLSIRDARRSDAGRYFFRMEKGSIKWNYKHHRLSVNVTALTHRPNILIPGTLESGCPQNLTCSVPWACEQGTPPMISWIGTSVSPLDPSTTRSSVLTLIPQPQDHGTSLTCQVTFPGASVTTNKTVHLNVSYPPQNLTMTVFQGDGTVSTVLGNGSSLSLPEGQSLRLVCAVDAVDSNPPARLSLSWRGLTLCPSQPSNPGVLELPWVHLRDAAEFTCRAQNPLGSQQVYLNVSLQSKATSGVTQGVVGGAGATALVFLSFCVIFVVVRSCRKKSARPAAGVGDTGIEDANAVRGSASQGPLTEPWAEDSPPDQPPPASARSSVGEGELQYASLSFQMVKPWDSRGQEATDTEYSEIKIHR

Trypanosoma cruzi = experiment: Trypanosoma cruzi phosphomannomutase and mannose-1-phosphate guanylyltransferase assay; format: functional; details: 10 µM
[6] = target: T3, Arginase-2, mitochondrial (Homo sapiens) (UniProt P78540); experiment: in vitro enzyme assay to detect the production of urea directly proportional to the activity of Arginase II; format: functional; details: 33.3 µM; also: in the data most compounds retested in dose-response had high values
T3 sequence (whole entry): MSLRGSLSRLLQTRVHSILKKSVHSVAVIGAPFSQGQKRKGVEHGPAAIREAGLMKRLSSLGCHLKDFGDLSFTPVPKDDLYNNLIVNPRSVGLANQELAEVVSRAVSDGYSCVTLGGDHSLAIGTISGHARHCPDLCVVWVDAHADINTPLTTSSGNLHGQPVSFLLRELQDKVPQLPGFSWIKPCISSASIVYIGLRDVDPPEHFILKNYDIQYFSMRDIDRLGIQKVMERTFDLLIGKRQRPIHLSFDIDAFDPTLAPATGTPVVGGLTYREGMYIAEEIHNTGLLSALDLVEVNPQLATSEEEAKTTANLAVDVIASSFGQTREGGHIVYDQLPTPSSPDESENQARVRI

[7] = target: T4, Proteasome subunit beta (Trypanosoma cruzi) (UniProt O96673); experiment: Trypanosoma cruzi proteasome chymotrypsin-like activity (TcProtChymo) assay.; also: in the data most compounds retested in dose-response had high values; format: functional; details: 9.37 µM
T4 sequence (whole entry): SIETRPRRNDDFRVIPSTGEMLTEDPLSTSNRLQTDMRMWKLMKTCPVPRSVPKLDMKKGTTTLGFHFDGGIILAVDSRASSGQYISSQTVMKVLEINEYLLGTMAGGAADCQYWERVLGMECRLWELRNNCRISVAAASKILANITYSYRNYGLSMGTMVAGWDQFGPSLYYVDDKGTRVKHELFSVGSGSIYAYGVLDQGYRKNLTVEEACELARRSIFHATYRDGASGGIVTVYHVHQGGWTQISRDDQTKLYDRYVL

Homo sapiens = species: Homo sapiens; experiment: To identify inhibition of the IFN signalling (Jak-Stat) pathway via expression of an eGFP reporter gene under the control of an IFN-stimulated response element (ISRE) containing MxA promoter.; format: functional; details: 30 µM
[8] = target: Shiga toxin 2 (Escherichia coli O157:H7) (UniProt P09385+P09386); experiment: E. coli 0.157:H7 Shiga Toxin SOP - stx2 screening assay; format: functional; details: 30 µM
[9] = target: T5, Tyrosyl-tRNA synthetase, putative (Trypanosoma cruzi (strain CL Brener)) (UniProt Q4DSP6); experiment: Trypanosoma cruzi tyrosyl tRNA synthetase (TcYRS) _High Tyrosine SOP; format: functional; details: 30 µM; also: in the data most compounds retested in dose-response had high values
T5 sequence (whole entry): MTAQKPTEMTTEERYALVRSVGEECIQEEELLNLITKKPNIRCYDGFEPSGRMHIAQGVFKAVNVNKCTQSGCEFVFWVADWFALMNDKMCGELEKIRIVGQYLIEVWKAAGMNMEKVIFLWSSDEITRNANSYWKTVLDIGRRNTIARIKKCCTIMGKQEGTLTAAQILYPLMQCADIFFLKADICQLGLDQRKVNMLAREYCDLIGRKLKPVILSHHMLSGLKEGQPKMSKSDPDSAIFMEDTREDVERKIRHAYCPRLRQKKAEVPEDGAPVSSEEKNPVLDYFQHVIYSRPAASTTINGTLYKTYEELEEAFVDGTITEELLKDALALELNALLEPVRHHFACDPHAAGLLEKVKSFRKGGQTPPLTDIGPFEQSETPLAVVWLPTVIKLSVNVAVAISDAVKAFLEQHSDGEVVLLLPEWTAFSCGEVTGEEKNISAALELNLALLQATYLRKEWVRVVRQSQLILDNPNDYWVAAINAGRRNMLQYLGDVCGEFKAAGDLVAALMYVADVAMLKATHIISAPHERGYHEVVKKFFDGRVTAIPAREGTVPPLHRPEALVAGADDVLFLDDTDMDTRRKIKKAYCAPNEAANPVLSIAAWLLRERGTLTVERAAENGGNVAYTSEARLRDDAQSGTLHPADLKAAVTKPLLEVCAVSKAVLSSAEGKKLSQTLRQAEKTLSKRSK

[10] = target: T5, Tyrosyl-tRNA synthetase, putative (Trypanosoma cruzi (strain CL Brener)); experiment: Trypanosoma cruzi tyrosyl tRNA synthetase (TcYRS) SOP; format: functional; details: 30 µM
[11] = target: Chromo domain-containing protein 1 (Saccharomyces cerevisiae (strain ATCC 204508 / S288c) (Baker's yeast)) (UniProt P32657); experiment: ScCHD-1 Enzyme Inhibition Assay; format: functional; details: 30 µM; also: in the data most compounds retested in dose-response had high values
Chromo domain-containing protein 1 (Saccharomyces cerevisiae (strain ATCC 204508 / S288c) (Baker's yeast)), sequence (P32657 whole entry, the tested form may be a part): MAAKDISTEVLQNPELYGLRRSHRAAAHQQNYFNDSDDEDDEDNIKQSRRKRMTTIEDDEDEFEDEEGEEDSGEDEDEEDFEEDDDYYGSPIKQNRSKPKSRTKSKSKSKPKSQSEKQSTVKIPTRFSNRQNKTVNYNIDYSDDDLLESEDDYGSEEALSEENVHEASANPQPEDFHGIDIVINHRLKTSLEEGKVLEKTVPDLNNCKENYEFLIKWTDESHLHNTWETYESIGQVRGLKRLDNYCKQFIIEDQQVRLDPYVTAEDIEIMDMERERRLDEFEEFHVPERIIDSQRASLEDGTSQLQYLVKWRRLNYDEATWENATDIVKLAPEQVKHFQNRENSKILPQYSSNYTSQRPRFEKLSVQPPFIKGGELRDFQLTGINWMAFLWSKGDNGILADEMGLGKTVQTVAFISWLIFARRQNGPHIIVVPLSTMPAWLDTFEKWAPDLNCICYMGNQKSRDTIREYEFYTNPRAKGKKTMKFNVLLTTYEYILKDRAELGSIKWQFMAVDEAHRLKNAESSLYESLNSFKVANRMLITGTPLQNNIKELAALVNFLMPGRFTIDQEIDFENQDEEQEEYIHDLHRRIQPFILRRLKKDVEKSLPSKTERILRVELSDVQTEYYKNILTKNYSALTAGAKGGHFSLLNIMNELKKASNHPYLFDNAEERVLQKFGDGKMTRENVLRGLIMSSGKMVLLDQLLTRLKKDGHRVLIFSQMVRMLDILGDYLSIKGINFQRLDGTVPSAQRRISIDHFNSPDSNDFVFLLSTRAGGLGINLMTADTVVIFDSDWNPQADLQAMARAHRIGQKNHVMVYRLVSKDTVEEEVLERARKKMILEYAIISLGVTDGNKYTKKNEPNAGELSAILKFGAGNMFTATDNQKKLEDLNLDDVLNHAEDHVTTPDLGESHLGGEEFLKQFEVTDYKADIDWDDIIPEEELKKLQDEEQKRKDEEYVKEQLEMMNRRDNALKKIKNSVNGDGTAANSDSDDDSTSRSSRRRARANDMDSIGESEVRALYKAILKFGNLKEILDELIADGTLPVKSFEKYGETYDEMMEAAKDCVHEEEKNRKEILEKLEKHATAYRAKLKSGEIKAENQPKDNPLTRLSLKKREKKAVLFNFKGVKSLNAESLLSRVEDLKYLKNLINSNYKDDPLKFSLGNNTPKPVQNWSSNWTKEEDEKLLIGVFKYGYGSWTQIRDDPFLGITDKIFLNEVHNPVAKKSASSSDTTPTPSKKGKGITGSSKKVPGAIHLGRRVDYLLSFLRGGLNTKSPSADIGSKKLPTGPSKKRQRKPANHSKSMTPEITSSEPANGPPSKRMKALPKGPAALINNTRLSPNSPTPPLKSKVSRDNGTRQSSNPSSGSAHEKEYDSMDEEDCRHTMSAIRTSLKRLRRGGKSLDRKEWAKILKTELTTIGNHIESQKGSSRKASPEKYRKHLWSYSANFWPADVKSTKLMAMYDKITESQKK

O=C(NC1CCC1)[C@@H]1C[C@@H]2CCN(Cc3ccncc3)C[C@H]2O1
Percent Effect [1]: -4.4% | Percent Effect [2]: 8% | Percent Effect [3]: -3.87% | Percent Effect [4]: 0.172% | Percent Effect [5]: 2.75% | Percent Effect (Trypanosoma cruzi): 5.79% | Percent Effect [6]: -52.1% | Percent Effect [7]: 8.21% | Percent Effect (Homo sapiens): 21.8% | Percent Effect [8]: 1.98% | Percent Effect [9]: 4.17% | Percent Effect [10]: 12.5% | Percent Effect [11]: -8.66%

CCOCC(O)CN1CCN(C(=O)Cc2ccccc2Cl)CC1 (configuration not stated)
Percent Effect [1]: -5.33% | Percent Effect [2]: 0% | Percent Effect [3]: -2.7% | Percent Effect [4]: 8.88% | Percent Effect [5]: -1.32% | Percent Effect (Trypanosoma cruzi): -8.08% | Percent Effect [6]: 4.21% | Percent Effect [7]: 9.36% | Percent Effect (Homo sapiens): 14% | Percent Effect [8]: 19.1% | Percent Effect [9]: 0.49% | Percent Effect [10]: -2.44% | Percent Effect [11]: -1.37%

O=C(NCc1ccccn1)[C@]12COC[C@H]1CN(C1CCC1)C2
Percent Effect [1]: -2.39% | Percent Effect [2]: 18.7% | Percent Effect [3]: -4.34% | Percent Effect [4]: 0.454% | Percent Effect [5]: 0.409% | Percent Effect (Trypanosoma cruzi): 3.86% | Percent Effect [6]: 85.8% | Percent Effect [7]: 10.9% | Percent Effect (Homo sapiens): -5.18% | Percent Effect [8]: -15.4% | Percent Effect [9]: 3.12% | Percent Effect [10]: 10% | Percent Effect [11]: -7.8%

c1ccc(CN2C[C@@H]3OCCN(CC4CCCO4)[C@@H]3C2)nc1 (some centres not stated)
Percent Effect [1]: -4.3% | Percent Effect [2]: 10.8% | Percent Effect [3]: -0.749% | Percent Effect [4]: -3.75% | Percent Effect [5]: 1.76% | Percent Effect (Trypanosoma cruzi): 4.01% | Percent Effect [6]: 15% | Percent Effect [7]: 15.5% | Percent Effect (Homo sapiens): 22.6% | Percent Effect [8]: 4.43% | Percent Effect [9]: 7.57% | Percent Effect [10]: 15.4% | Percent Effect [11]: -4.89%

O=C1[C@H]2CN(Cc3ccoc3)C[C@H]2CN1Cc1ccncc1
Percent Effect [1]: -3.37% | Percent Effect [2]: 7.79% | Percent Effect [3]: 3.69% | Percent Effect [4]: 2.81% | Percent Effect [5]: 28.9% | Percent Effect (Trypanosoma cruzi): -4.23% | Percent Effect [6]: 4.14% | Percent Effect [7]: 7.32% | Percent Effect (Homo sapiens): -1.81% | Percent Effect [8]: -39.9% | Percent Effect [9]: 3.23% | Percent Effect [10]: 8.64% | Percent Effect [11]: 10.5%

O=C(N[C@H]1CN[C@H]2CCCO[C@H]21)c1cscn1
Percent Effect [1]: 1.11% | Percent Effect [2]: 21.9% | Percent Effect [3]: 4.92% | Percent Effect [4]: -4.2% | Percent Effect [5]: 5.27% | Percent Effect (Trypanosoma cruzi): 0% | Percent Effect [6]: -1.6% | Percent Effect [7]: 18.6% | Percent Effect (Homo sapiens): 4.9% | Percent Effect [8]: -0.964% | Percent Effect [9]: 7.29% | Percent Effect [10]: 13.6% | Percent Effect [11]: -4.35%

CCc1nc(CNC(C)Cn2cccn2)cs1 (configuration not stated)
Percent Effect [1]: -1.58% | Percent Effect [2]: 13.5% | Percent Effect [3]: 5.32% | Percent Effect [4]: -19.1% | Percent Effect [5]: 12.1% | Percent Effect (Trypanosoma cruzi): 2.36% | Percent Effect [6]: -12% | Percent Effect [7]: 9.73% | Percent Effect (Homo sapiens): 14.4% | Percent Effect [8]: 9.22% | Percent Effect [9]: 12.3% | Percent Effect [10]: 30.9% | Percent Effect [11]: -13.1%

c1cncc(CO[C@H]2CC[C@H]3[C@@H]2OCCN3C2CCOCC2)c1
Percent Effect [1]: 1.26% | Percent Effect [2]: 2.74% | Percent Effect [3]: 0.0456% | Percent Effect [4]: -4.02% | Percent Effect [5]: 5.81% | Percent Effect (Trypanosoma cruzi): 7.14% | Percent Effect [6]: -0.399% | Percent Effect [7]: 4.37% | Percent Effect (Homo sapiens): -1.77% | Percent Effect [8]: -20.6% | Percent Effect [9]: 3.12% | Percent Effect [10]: 8.64% | Percent Effect [11]: 1.15%

c1ccc(CN2CCO[C@H]3[C@H](OCCN4CCCC4)CC[C@@H]32)nc1
Percent Effect [1]: -1.73% | Percent Effect [2]: -2.67% | Percent Effect [3]: 0.641% | Percent Effect [4]: 2.45% | Percent Effect [5]: 8.64% | Percent Effect (Trypanosoma cruzi): -2.7% | Percent Effect [6]: -53.2% | Percent Effect [7]: -0.855% | Percent Effect (Homo sapiens): -6.91% | Percent Effect [8]: -16.4% | Percent Effect [9]: 4.17% | Percent Effect [10]: 5% | Percent Effect [11]: 0.266%
